# A selection: hits, their analogues and other compounds. The true share with any hit is near 2.9%.
# Wnt act = Wnt/beta-catenin pathway activators, primary screen, cell-based, plate reader, single point | Wnt/beta-catenin reporter cell assay, activator | activation, % at 9.35 µM | 300,000 tested, 1.2% active; in the data active = activation above about 30%, passing the limit was not always enough; inconclusive = no clear call, values can overlap the other calls;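 also: 0% = neutral control wells and 100% = positive control wells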
# esBAF inh = Bmi1 luciferase reporter increase in mESCs, primary screen, esBAF inhibitor project, mouse ES cells, Bmi1 luciferase knock-in, single point. 24 h; 100% = twice the neutral-well signal. reporter increase, % at 12.5 µM. 350,000 tested, 2% active. AID 602393, 2012; in the data active = activation above about 40%; inconclusive = no clear call, values can overlap the other calls;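 also: 0% = median of the plate's neutral control wells and 100% = double that signal; a rise in the Bmi1 reporter signal indicates esBAF inhibition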
# N-glyco inh = increase of ERlucT glycosylation luciferase signal, primary screen, N-linked glycosylation inhibitor project, D54 ERlucT cells, luminescence, set 2; AID 588692, 2011; 360,000 tested, 0.23% active; reporter increase, % at 12.5 µM; D54 ERlucT glycosylation luciferase reporter, 24 h; percent of 100 nM tunicamycin response;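 active = mean luciferase reporter signal, scaled so untreated is 0 and the glycosylation-blocking control 100, at or above a set limit in every replicate; inconclusive = mean reaches the limit but not every replicate does; inactive = mean below the limit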;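 also: luciferase carries N-glycosylation sites so blocking glycosylation raises the light; 0% = median of neutral control wells and 100% = median of 100 nM tunicamycin wells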
# MITF TRPM1 HTS = activators of MITF-driven TRPM1 promoter reporter, primary screen, cell-based, SK-MEL-5, luciferase, single point; 300,000 tested, 0.75% active; SK-MEL-5 TRPM1-promoter luciferase, 24 h; % of positive control, neutral wells = 0; AID 588334, 2011; activation, % at 12.5 µM;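 active = mean activation of at least 80% with every replicate also reaching 80%; inconclusive = mean reaches 80% but some replicate falls short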;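 also: 0% = neutral control wells and 100% = parthenolide positive control wells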
# Vif inh = HIV Vif self-association inhibitors, primary screen, imaging, HEK293T, single point; AID 602346, 2012; 340,000 tested, 0.35% active; HEK293T cells, Vif self-association by quenched fluorescence, 24 h; inhibition, % at 7.49 µM; in the data active = inhibition above about 50%, passing the limit was not always enough; inconclusive = no clear call, values can overlap the other calls; inactive = below about 31%
# PvdQ acylase = P. aeruginosa PvdQ acylase inhibitors, primary screen, biochemical, fluorescence, plate reader and imaging, single point | PvdQ acylase [Pseudomonas aeruginosa LESB58] | purified PvdQ acylase | inhibition, % at 10 µM | 340,000 tested, 0.063% active | AID 488965, 2010; in the data active = inhibition above about 30%, passing the limit was not always enough; inconclusive = no clear call, values can overlap the other calls;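 also: 0% = vehicle neutral wells and 100% = reference inhibitor wells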
# * = called active by the depositor; ? = inconclusive; nt = not tested or not shown.
SMILES,Wnt act,esBAF inh,N-glyco inh,MITF TRPM1 HTS,Vif inh,PvdQ acylase
COc1cc(C(=O)ON=C2C=C(C)C(=O)C(C)=C2)cc(OC)c1OC,-1.9,nt,-0.9,-8.8,8.0,-9.1
O=C(Nc1ccccc1)c1cc(C2CCCCN2S(=O)(=O)c2cccs2)on1 (stereo not drawn),27.7,82.1*,-2.0,nt,-14.0,nt
O=C(CN(C(=O)c1csnn1)c1ccc(F)cc1)NCc1ccc2c(c1)OCO2,2.1,49.8*,-1.2,nt,74.5*,-8.0
COc1cccc(-c2cnc3c(c2)C(=O)N([C@@H](C)CO)C[C@H](C)[C@H](CN(C)C(=O)CN(C)C)O3)c1,nt,-6.7,nt,nt,nt,nt
O=C(NN=C1CCCCCC1)c1ccc2c(c1)OCO2,-6.6,54.2*,2.3,18.8,12.5,-18.6
Fc1ccc(CSc2ccc(-c3ccc4c(c3)OCO4)nn2)cc1,3.1,nt,1.3,17.2,0.0,-8.5
COC(=O)c1ccc(CN2C(=O)NC3(CCC(C)CC3)C2=O)cc1 (stereo not drawn),5.0,43.9*,1.7,47.8,8.8,4.4
Cc1ccc2c(c1)cc(CN(C(=O)N1CCOCC1)C1CCCC1)c1nnnn12,-8.6,-0.5,40.2*,2.8,-4.5,-3.7
CCOC(=O)C1(Cc2cccc(OC)c2)CCCN(C(=O)c2cc(C)on2)C1 (stereo not drawn),12.2,48.4*,-2.1,31.3,-8.2,-15.1
Cc1ccc(Cc2nc(-c3cccnc3)no2)cc1,0.4,8.0,2.0,15.7,1.8,7.2
O=c1[nH]c2ccccc2nc1/C=C/c1ccc(O)cc1,10.2,51.1*,1.4,60.7,?,-3.3
Cc1ccc(-c2cc(C(=O)N3CCN(c4ccccc4O)CC3)c3ccccc3n2)cc1,15.8,55.2*,-3.8,34.7,8.4,19.7
O=C(NCc1ccco1)c1cc(-c2ccco2)on1,-0.9,29.1,10.6,38.7,3.3,4.6
COCC(=O)OC/C(O)=C(\C#N)c1nc2ccccc2[nH]1,5.0,5.7,32.2*,-26.7,-4.7,-8.8
CC(C)NC(=O)Nc1ccc2c(c1)C(=O)N([C@@H](C)CO)C[C@@H](C)[C@@H](CN(C)Cc1ccc(-c3ccccc3)cc1)O2,nt,-0.9,nt,nt,nt,nt
N#C/C(=C\c1ccc(Cl)cc1)c1nc(-c2ccco2)cs1,0.7,nt,1.7,23.6,2.3,12.2
CC(C)(C)C(=O)NC(=S)Nc1ccc(C(F)(F)F)cc1,43.1*,39.7,0.8,18.1,-4.4,-11.5
N#Cc1c(N2CCCC2)nc(N)c2c(N)nc(N3CCCC3)cc12,nt,69.1*,40.7*,0.0,-16.1,-28.3
O=C(Nc1nc2ccccc2[nH]1)c1cccc(F)c1,31.4*,-15.0,-11.0,1.9,7.3,-6.1
Cc1ccc(S(=O)(=O)Nc2ccc3c(c2)CC(=O)N([C@@H](C)CO)C[C@H](C)[C@@H](CN(C)S(=O)(=O)c2ccc(F)cc2)O3)cc1,nt,-0.3,nt,nt,nt,nt
CSc1ncccc1-c1nc2ccccc2[nH]1,16.7,-14.5,2.9,24.4,3.2,-11.2
O=C(CC(Nc1ccc(Cl)cc1Cl)C(=O)O)c1ccccc1 (stereo not drawn),-13.1,nt,-14.6,-13.6,-0.7,-1.2
COc1ccc(S(=O)(=O)N(C)C[C@@H]2Oc3c(NC(=O)c4cc(C)nn4C)cccc3C(=O)N([C@H](C)CO)C[C@@H]2C)cc1,nt,-0.7,nt,nt,nt,nt
COc1cc(C(=O)NCC(=O)N/N=C/c2ccccn2)cc(OC)c1OC,-1.5,-15.3,1.7,-8.4,9.5,-1.5
COc1ccc(OCc2cc(C(=O)N3CCCCCCC3)no2)c(Cl)c1,14.3,nt,nt,27.9,nt,-10.2
SMILES,Wnt act,esBAF inh,N-glyco inh,MITF TRPM1 HTS,Vif inh,PvdQ acylase
COc1ccc(NC(=O)NS(=O)(=O)c2ccc(C)cc2)cc1OC,31.8*,-2.7,6.0,4.9,-1.7,2.9
COc1ccc(N/C=C\C(=O)c2ccc(C)cc2)cc1OC,6.5,51.7*,-1.0,57.0,6.8,-7.4
c1ccc(-c2csc(N3CCN(c4ccccn4)CC3)n2)cc1,?,61.0*,-5.6,59.0,-1.2,-2.2
COc1ccc(C=C(C(=O)O)c2ccc(OC)cc2)cc1,29.3,52.1*,1.0,42.6,6.4,-14.0
Cn1c(SCC#N)nnc1-c1ccc2c(c1)OCO2,-3.3,-2.8,1.5,nt,12.4,-4.7
CC(=O)c1cccc(OCc2cc(C(=O)NC3CCN(Cc4ccccc4)CC3)no2)c1,-0.7,4.1,-0.6,-21.7,-29.6,-9.4
CC(C)c1cn(CC[C@@H]2CC[C@@H](NC(=O)C3CC3)[C@@H](CO)O2)nn1,nt,-6.9,nt,nt,nt,nt
Cc1nn(-c2ccc(Br)cc2)c(=O)c2ccccc12,41.8*,31.4,-3.8,21.6,-9.6,-2.9
O=C(NCCCN1CCOCC1)c1ccc(S(=O)(=O)Nc2ccccc2)cc1,-3.8,nt,-2.0,3.3,-18.6,1.8
C[C@@H]1CN([C@@H](C)CO)C(=O)c2cc(NC(=O)CCCN(C)C)ccc2O[C@@H](C)CCCCO[C@@H]1CN(C)C(=O)Nc1ccccc1,nt,0.9,nt,nt,nt,nt
CC1CC(C)CN(C(=O)c2cc3cc(Br)cc(Br)c3o2)C1 (stereo not drawn),1.1,nt,-2.7,82.7*,-5.4,-1.0
Cc1ccc(NC(=O)c2nc3nccc(C)n3n2)cc1S(=O)(=O)N1CCCCC1,-1.1,44.6*,5.4,40.5,3.3,4.3
CC=Cc1ccc2n(c1=O)C[C@@H]1[C@@H](CO)[C@H](C(=O)NCC(F)(F)F)[C@H]2N1C(=O)C1CCCCC1 (mixture of isomers),nt,4.3,nt,nt,nt,nt
Cn1c(N)c(C(=O)Nc2ccc3ccccc3c2)sc1=S,nt,38.9,0.9,106.8*,2.6,-0.4
C(/C=C/c1ccccn1)=C\c1ccccc1,41.8*,nt,-11.1,65.1,19.6,-5.9
Cc1cccc(NC(=O)COc2ccc(Br)cc2/C=N/O)c1,15.0,nt,-2.3,122.2*,-2.0,20.5
COc1ccc(CN2C[C@@H](C)[C@H](OC)CN(C)C(=O)c3ccc(NC(=O)c4nc5ccccc5s4)cc3OC[C@H]2C)cc1,nt,63.8*,nt,nt,nt,nt
Cc1ccccc1Cn1nnc(-c2ccc(C(=O)O)cc2)n1,-0.9,nt,4.7,-1.6,4.7,-5.7
COCC(=O)Nc1ccc2c(c1)[C@@H]1C[C@H](CC(=O)NCc3ccccc3F)O[C@@H](CO)[C@@H]1O2,nt,-7.3,nt,nt,nt,nt
CCC(=O)N(Cc1cc2ccc(C)cc2n2nnnc12)C1CCCCC1,nt,nt,0.1,nt,-3.8,-14.8
O=C(c1cc(-c2ccc(Cl)cc2)on1)N1CCCC1,-1.2,-8.1,-11.8,23.1,4.5,-8.7
O=C1/C(=C/c2cccnc2)SC(=S)N1Cc1ccco1,2.0,nt,3.5,-9.7,-6.6,-7.9
Cc1ccc(COc2ccc3c(c2)OCO3)cc1,33.4*,20.6,-9.4,60.0,0.3,-13.5
